HP1b chromo inh: HP1-beta chromodomain-methylated histone interaction inhibition | Potency, µM (series often up to 114 µM), usual class: inhibitors | actives 0.56% (n = 390,000) | P83916 | AlphaScreen HP1-beta / biotin-H3K9me3 peptide binding; also: nearly all actives have a fitted effect of over 70% in size
Target sequence (P83916 whole entry, looked up): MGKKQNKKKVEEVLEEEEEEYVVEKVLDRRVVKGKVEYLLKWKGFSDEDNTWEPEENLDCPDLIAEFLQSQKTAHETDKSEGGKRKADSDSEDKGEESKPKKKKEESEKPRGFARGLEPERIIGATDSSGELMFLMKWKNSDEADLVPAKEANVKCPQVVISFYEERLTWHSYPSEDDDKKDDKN
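HP1-beta protein (50 nM final) preincubated 30 min at room temperature with biotinylated H3(1-18)K9me3 peptide (50 nM) in PBS pH 7.4, 0.01% Tween-20, then compound added for 30 min. AlphaScreen streptavidin donor/nickel chelate acceptor beads (10 ug/mL final), 30 min dark, luminescence read.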
BAZ2B inh: blocks human BAZ2B; AlphaScreen BAZ2B-H3K14Ac peptide displacement; Potency, µM (series often up to 114 µM), usual class: inhibitors; actives 4.4% (n = 360,000); also: nearly all actives have a fitted effect of over 60% in size
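In this displacement format the biotinylated H3(5-23) peptide acetylated at Lys14 serves as ligand at 50 nM, with BAZ2B at 50 nM in PBS pH 7.4 containing 0.01% Tween-20. Donor and acceptor beads are 10 ug/mL final.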
GCN5L2 inh: blocks human GCN5L2 histone acetyltransferase; Q92830; GCN5L2 HAT assay, ThioGlo1 CoA-SH fluorescence; Potency, µM (titrated, usually from 58.9 µM), hits mostly inhibitors; actives 0.21% (n = 390,000); AID 504327
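Compounds, pin-transferred from DMSO stocks, meet 20nM GCN5L2 for 15 min before the reaction begins with H3(1-25) peptide (75uM) and acetyl-CoA (70uM). Thiol-reactive ThioGlo1 reports CoA release over 20 min at room temperature.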
JMJD2A Tudor: JMJD2A Tudor domain (human) inhibition | AID 504339 | Potency, µM (titrated, usually from 114 µM), actives largely listed as inhibitors | AlphaScreen JMJD2A-Tudor / H3K4me3 peptide binding | actives 4.4% (n = 390,000) | O75164; also: nearly all actives have a fitted effect of over 50% in size
PLK1 PBD block: inhibitors of human PLK1 polo-box domain binding; P53350; Plk1 PBD binding of FITC phosphopeptide, fluorescence polarization; Potency, µM, hits mostly inhibitors; actives 2.8% (n = 360,000); also: series mostly up to about 57 µM; nearly all actives have a fitted effect of over 65% in size
PI5P4Ka inh: inhibitors of human PI5P4K alpha | P48426 | PI5P4Kalpha enzyme, ADP-Glo luminescence, 60 min; active compounds read low | max response, % | actives 1.2% (n = 330,000) | AID 652105; active = max response of -50% or lower; inconclusive = between -30% and -50%; inactive = -30% or higher; also: value at the top dose of about 77 µM
Target sequence (P48426 whole entry, looked up): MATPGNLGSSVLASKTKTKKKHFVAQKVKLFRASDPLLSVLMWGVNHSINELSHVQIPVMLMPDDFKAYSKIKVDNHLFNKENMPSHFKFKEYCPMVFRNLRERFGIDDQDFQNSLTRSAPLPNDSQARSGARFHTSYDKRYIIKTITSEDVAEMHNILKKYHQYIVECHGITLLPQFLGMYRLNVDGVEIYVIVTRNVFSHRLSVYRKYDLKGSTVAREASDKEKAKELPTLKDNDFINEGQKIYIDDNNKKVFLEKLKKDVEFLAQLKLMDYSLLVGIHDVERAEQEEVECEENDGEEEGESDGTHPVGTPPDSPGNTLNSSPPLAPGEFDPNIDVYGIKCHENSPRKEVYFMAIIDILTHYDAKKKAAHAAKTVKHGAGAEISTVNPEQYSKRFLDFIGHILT
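Enzyme plus substrate dispensed, test compounds pinned in, then ATP (5 microM final) added. After 60 min at RT, ADP-Glo reagent 1 for 45 min and reagent 2 for 30 min preceded luminescence imaging.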
Numbers stand for hits; . = inactive; ? = inconclusive; / = not tested or not shown; [ ] = remark or other dose. In the library only some 7% were active in any assay of this set; here they are far more common. Unless noted, calls follow the shape of the dose curve; as a rule, active = well fitted curve in the direction sought with a large enough effect; inconclusive = small, poorly fitted or top-dose-only effect, or another doubt; inactive = no such curve, though single readings can be large; an effect the other way counts as inactive or inconclusive.

SMILES	HP1b chromo inh	BAZ2B inh	GCN5L2 inh	JMJD2A Tudor	PLK1 PBD block	PI5P4Ka inh
COc1ccc(OCC(=O)N2CCN(C(C)C)CC2)cc1	?	56.2µM	.	1.41µM	.	.
N[C@@H](Cn1oc(=O)[nH]c1=O)C(=O)O	.	/	.	4µM	.	.
CC(=NNC(=S)N1CC2CCC(CC2)C1)c1nccs1	?	/	/	20µM	.	.
S=C=NCc1ccccc1	/	/	.	/	/	/
COc1cc(Cn2c(=O)oc3ccc(C)cc32)ccc1OC(C)C	.	.	.	.	.	.
ClCC1C(CCl)C2(Cl)C(Cl)=C(Cl)C1(Cl)C2(Cl)Cl (stereo unspecified)	/	/	.	/	/	/
O=C1CCCC2[C@@H]3CCCN4CCC[C@@H](CN12)C34 (stereo partly specified)	/	/	.[0.501 µM]	/	/	/
Cc1ccccc1C(=O)NNC(=S)NC(=O)COc1ccccc1	?	?	?	4.5µM	30µM	/
Fc1ccccc1CNCCc1ccc2c(c1)OCO2	.	.	.	70.8µM	.	.
O=C1NC(=O)N(Cc2ccccc2)C(=O)C1Cc1ccccc1 (stereo unspecified)	.	/	/	.	.	.
Cc1ccc(S(=O)(=O)N2CN3CCN(C3)C2)cc1	.	.	.	.	.	.
S=c1[nH]nc(-c2ccc3ccccc3n2)n1-c1ccc2c(c1)OCCO2	.	?	.	45µM	.	.
O=[N+]([O-])/C=C/c1c(Cl)cccc1Cl	.	/	/	40µM	2.7µM	.
CC1=NNC(=O)C1C(c1ccc(F)cc1)C(C#N)C#N (stereo unspecified)	.	/	/	.	30µM	.
COC(=O)C1=C(c2ccc(F)cc2F)C[C@@H]2CC[C@H]1N2C(=O)NC1CCCCC1	.	.	.	.	.	.
COc1ccccc1CC(=O)N1CCN(CCc2ccccc2)CC1	.	.	.	.	.	.
c1cncc(CNCCc2ccc3c(c2)OCO3)c1	.	.	.	.	.	.
COc1ccc(C2C=C(c3ccccc3)Nc3nc(NC(=O)/C=C/c4ccccc4Cl)nn32)cc1 (stereo unspecified)	.	.	.	.	/	/
Cc1[nH]c2ccc(OC(F)(F)F)cc2c1CCNCc1cccc([N+](=O)[O-])c1	?	50µM	.	7.1µM	.	.
C[N+]1(C)CCc2cc3c(cc2C1C1OC(=O)c2c1ccc1c2OCO1)OCO3 (stereo unspecified)	/	/	.	/	/	/
CN(N)N=Nc1nc2c([nH]1)c(=O)n(C)c(=O)n2C	.	.	.	79µM	.	.
O=c1nc(/C=C/c2ccc(Cl)cc2Cl)cc(C(F)(F)F)[nH]1	.	.	.	.	27µM	.
CC(=O)OCC1=C(C(=O)O)N2C(=O)C(NC(=O)CCCC(N)C(=O)O)C2SC1 (stereo unspecified)	/	/	.	/	/	/
NC(=S)c1cn(C2OC(CO)C(O)C2O)c2ncnc(N)c12 (stereo unspecified)	.	.	.	.	26.7µM	?
COc1ccc(CN2CCN(Cc3ccccc3)CC2)c(OC)c1	.	?	.	?	.	/
SMILES	HP1b chromo inh	BAZ2B inh	GCN5L2 inh	JMJD2A Tudor	PLK1 PBD block	PI5P4Ka inh
Cn1c(CN2CCN(C(=O)COc3ccccc3)CC2)nc2cc([N+](=O)[O-])ccc21	.	.	.	.	.	.
CCN(CC)CCNC(=O)c1c(O)c2ccccc2n(Cc2ccccc2)c1=O	.	.	.	79µM	.	.
CC(N)C(O)c1ccc(O)c(O)c1 (stereo unspecified)	/	/	.	/	/	/
COc1ccc(N2C(=O)NC(=O)/C(=C/c3ccc(N4CCOCC4)cc3)C2=O)cc1	/	.	.	/	/	/
CN(C)c1ccc(NC(=O)CN2C(=O)CN=C(c3ccccc3)c3ccccc32)cc1	?	40µM	.	56µM	.	.
COc1ccc(CC(=O)NC(=S)NNC(=O)COc2c(C)cccc2C)cc1	?	.	.	16µM	?	.
O=C1NC(=S)NC(=O)C1Cc1ccccc1	?	/	/	89µM	?	?
COc1cc(/C=C/C(=O)c2c(O)n(CCc3ccccc3)c(=O)[nH]c2=O)ccc1O	.	.	.	.	.	-64.7
O=C(Nc1cccc(C(F)(F)F)c1)Oc1ccccc1N1CCOCC1	.	.	.	.	?	.
c1ccc2sc(C3(NCC4CC4)CCCCC3)cc2c1	/	/	.	/	/	/
Cc1ccc(N2C(=O)NC(=O)/C(=C\c3ccc([N+](=O)[O-])o3)C2=O)cc1	/	20µM	.	/	/	/
Cc1ccc2[nH]c(C)c(CCNCc3ccco3)c2c1	.	?	.	?	.	.
O=P1(Oc2ccccc2)CC=CC(COCc2ccccc2)O1 (stereo unspecified)	.	/	/	.	/	/
COc1ccc(C(=O)NC(=S)N2C[C@H]3C[C@H](C2)c2cccc(=O)n2C3)cc1OC	.	.	.	.	.	.
C[C@]12CCC3C(CC[C@H]4C[C@@H](O)CC[C@]34C)[C@H]1CC[C@H]2O (stereo partly specified)	.	/	.	.	.	.
CCOc1cc(C=O)ccc1O	.	/	.	.	.	.
COc1cc(OC)c(OC)cc1CN1CCN(C(=O)COc2ccc3ccccc3c2)CC1	50.1µM	44.7µM	.	3.16µM	.	.
c1ccc(N2CCCC3(CCNCC3)C2)nc1	/	/	.	/	/	/
COc1c(C=C2C(=O)NC(=O)NC2=O)c(CCN(C)C(=O)c2ccccc2)cc2c1OCO2	.	.	.	.	27µM	.
CN(C)c1ccc(/C=C2\C(=O)NC(=O)N(CCc3ccc(F)cc3)C2=O)cc1	.	?	.	?	1.06µM	-82.2
CN1C(=O)C(=Cc2ccc(N3CCOCC3)c([N+](=O)[O-])c2)C(=O)N(C)C1=O	/	.	.	/	/	/
Oc1ccc2c(c1)[C@@]13CCCCC1[C@@H](C2)N(CC1CCC1)CC3 (stereo partly specified)	/	/	.	/	/	/
C/C(=N\NC(=O)c1ccccc1)c1c(O)n(Cc2ccccc2)c(=O)[nH]c1=O	.	.	?	.	.	-68
CC[C@@H]1/C=C/C=C/C[C@H](C)[C@@H](O)[C@](C)(O)C(=O)[C@H](C)[C@@H](O)[C@H](C)C(=O)[C@H](C)[C@@H](O)[C@H](C)/C=C/C(=O)O[C@H]2[C@@H](C)[C@@H](CC1)O[C@@]1(CC[C@@H](C)[C@@H](C[C@H](C)O)O1)[C@@H]2C	/	/	.	/	/	/
O=C1NC(=O)N(c2ccccc2)C(=O)/C1=C/c1ccc(Sc2ccccc2)o1	.	50.1µM	.	56.2µM	?	/
CC/C(=N\NC(=O)c1ccccc1)c1c(O)n(C2CCCCC2)c(=O)[nH]c1=O	.	?	.	.	.	-57
c1ccc2c(CN3CCN(C4CCCCC4)CC3)c[nH]c2c1	?	50µM	.	?	.	.
